A short description of assay [1]: NCI Yeast Anticancer Drug Screen. Data for the rad50 strain (AID 155).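 Note: 0% = growth of vehicle-only cultures of the same strain.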 To be noted: S. cerevisiae rad50 strain growth inhibition; at 50.0 µM; stronger effect = higher value. The method in brief:
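Yeast carrying a defined DNA repair defect were exposed to test compounds, and growth was compared with vehicle-treated controls to give percent inhibition.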

Assay [2] in a line: NCI Yeast Anticancer Drug Screen. Data for the mec2-1 strain (AID 157). Conditions: S. cerevisiae mec2-1 strain, at 50.0 µM, stronger effect = higher value. In a few lines: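 Yeast mec2-1 mutant treated with compound. Readout: growth inhibition vs vehicle controls.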
Assay [3] in a line: NCI Yeast Anticancer Drug Screen. Data for the sgs1 mgt1 strain (AID 161).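 Note: 0% = growth of cultures given vehicle only.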 To be noted: S. cerevisiae sgs1 mgt1 strain, at 50.0 µM, stronger effect = higher value. The method in brief:
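Inhibition of yeast growth, normalised to vehicle-treated controls, is reported for a strain bearing genetic alterations in DNA damage repair.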

A short description of assay [4]: NCI Yeast Anticancer Drug Screen. Data for the cln2 rad14 strain (AID 165).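 Note: 0% = growth equal to vehicle treated cultures.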 Conditions: S. cerevisiae cln2 rad14 strain, at 50.0 µM, stronger effect = higher value. In a few lines: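 cln2 rad14 yeast strain; compound exposure; growth inhibition read vs vehicle controls.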
A short description of assay [5]: NCI Yeast Anticancer Drug Screen. Data for the bub3 strain (AID 167). Conditions: S. cerevisiae bub3 mutant strain, at 50.0 µM, stronger effect = higher value. The method in brief: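 Compounds were applied to a genetically altered yeast strain carrying a cell-cycle control defect. Growth inhibition was scored against vehicle-treated controls.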
Assay [6] in a line: NCI Yeast Anticancer Drug Screen. Data for the mlh1 rad18 strain (AID 175). To be noted: S. cerevisiae mlh1 rad18 strain growth inhibition; at 50.0 µM; stronger effect = higher value. In a few lines: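 Yeast w/ defined DNA-repair lesions; compound exposure; growth vs vehicle controls → % inhibition.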

The structures appear in SMILES notation. Where “and” joins values, the source holds several entries; their conditions need not be identical. Equal entries are not always repeated. About 79,000 compounds went through this panel and 15% of them were active in at least one assay; those are over-represented in the sample as a whole. More than one record can exist for a structure, and the calls need not agree. Calls of active or inactive are those of the source. Cut-off read from the data, not from the text of the source: active = growth inhibition above about 70%; inactive = the rest.

On to `COc1cc(CC(N)Cc2c[nH]c3ccccc23)cc(OC)c1OC` (centres undefined), for which the growth inhibition in assay [1] is -5.2% (inactive); in assay [2], -5.8% (inactive); in assay [3] it was -4.85% (inactive); in assay [4] it was 24.6% (inactive); in assay [5], -25.3% (inactive); in assay [6], -3.35% (inactive).
As to `CCOP(=O)(CSCCC1(C)NC(=O)NC1=O)OCC` (centres undefined), the growth inhibition was 8.6% (inactive) in assay [1]; -9.7% (inactive) in assay [2]; 23.9% (inactive) in assay [3]; 2.65% (inactive) in assay [4]; 7.2% (inactive) in assay [5]; 7.45% (inactive) in assay [6].
As to `CC[C@@]1(O)C(=O)OCc2c1cc1n(c2=O)Cc2c-1nc1ccccc1c2C=Nc1ccc(N[C@@H]2c3cc4c(cc3[C@@H](c3cc(OC)c(O)c(OC)c3)[C@H]3C(=O)OC[C@@H]32)OCO4)cc1`, the growth inhibition is 49.7% (inactive) and 82.5% (active) in assay [1]; 71.6% (active) and 76.7% (active) in assay [2]; 69.9% (inactive) and 80.4% (active) in assay [3]; 54% (inactive) and 77.9% (active) in assay [4]; 50.3% (inactive) and 83.3% (active) in assay [5]; 46% (inactive) and 81.2% (active) in assay [6].
For `O=C(O)c1ccc(Cl)c(Cl)c1.[Ni]`, the growth inhibition in assay [1] was -19.1% (inactive); in assay [2] it was -16.4% (inactive); in assay [3], -4.35% (inactive); in assay [4] it was -11.9% (inactive); in assay [5] it was -23.4% (inactive); in assay [6] it was -19.7% (inactive).
In the case of `O=C1C=CC(=Nc2cc(Cl)c(O)c(Cl)c2)C=C1`, the growth inhibition in assay [1] was 26.6% (inactive); in assay [2], 42.5% (inactive); in assay [3], 32.5% (inactive); in assay [4], 20.1% (inactive); in assay [5] it was 31.1% (inactive); in assay [6] it was 42.8% (inactive).
In the case of `CCOC(OC1=C(C#N)CCCC1)C(CC)[Se]c1ccccc1` (centres undefined), the growth inhibition in assay [1] was 62.6% (inactive); in assay [2], 21.3% (inactive); in assay [3], 50.8% (inactive); in assay [4], 52% (inactive); in assay [5] it was 44.1% (inactive); in assay [6] it was 57.8% (inactive).
Turning to `O=C(Oc1ccc(S(=O)(=O)F)cc1Cl)c1ccccc1Cl`, the growth inhibition in assay [1] is 99.4% (active); in assay [2], 99.6% (active); in assay [3] it was 99.5% (active); in assay [4], 99.3% (active); in assay [5], 99.4% (active); in assay [6] it was 99.4% (active).
With `NC(N)=NOCC[C@@H](N)C(=O)O`, the growth inhibition in assay [1] was -0.5% (inactive); in assay [2], -3.7% (inactive); in assay [3] it was 8.85% (inactive); in assay [4], 20.2% (inactive); in assay [5], 1.4% (inactive); in assay [6], 11.7% (inactive).
Regarding `c1ccc2c(c1)sc1sc3c([n+]12)CCCC3`, the growth inhibition in assay [1] was 6.25% (inactive); in assay [2] it was -8.75% (inactive); in assay [3], -5.3% (inactive); in assay [4], -2.4% (inactive); in assay [5] it was -4.5% (inactive); in assay [6], -20.2% (inactive).
In the case of `O=P1(N2CCOCC2)OC(c2ccccc2)=CCN1c1ccc(Cl)cc1` (centres undefined), the growth inhibition is -8.9% (inactive) in assay [1]; 1.3% (inactive) in assay [2]; -1.85% (inactive) in assay [3]; -20.1% (inactive) in assay [4]; 5.2% (inactive) in assay [5]; 6.55% (inactive) in assay [6].
As to `C#CCN1C(=O)CN2C(Cl)(Cl)C2(c2ccccc2)c2cc(Cl)ccc21` (centres undefined), the growth inhibition in assay [1] was 20.1% (inactive); in assay [2], 16.1% (inactive); in assay [3], -13.4% (inactive); in assay [4], -1.8% (inactive); in assay [5] it was 3.35% (inactive); in assay [6], 37.6% (inactive).
As for `CC1([N+](=O)[O-])COP(=O)(OP2(=O)OCC(C)([N+](=O)[O-])CO2)OC1` (centres undefined), the growth inhibition was 29.8% (inactive) in assay [1]; 10.2% (inactive) in assay [2]; 28.9% (inactive) in assay [3]; 26.6% (inactive) in assay [4]; 3.85% (inactive) in assay [5]; 20% (inactive) in assay [6].
Regarding `Oc1ccc(CCNCc2cc3c(cc2Br)OCO3)cc1`, the growth inhibition is 18.7% (inactive) in assay [1]; 12% (inactive) in assay [2]; -11.1% (inactive) in assay [3]; 1.2% (inactive) in assay [4]; 32.9% (inactive) in assay [5]; 21.9% (inactive) in assay [6].
Consider `CC(=O)C(=O)c1ccccc1`, for which the growth inhibition in assay [1] was -14.6% (inactive); in assay [2] it was 6.5% (inactive); in assay [3], -0.45% (inactive); in assay [4] it was -25.8% (inactive); in assay [5], -19.7% (inactive); in assay [6], -21.5% (inactive).
For the compound `CC(C)CCC[C@@H](C)[C@H]1CC[C@H]2[C@@H]3CC[C@H]4C[C@H]5N[C@H]5C[C@]4(C)[C@H]3CC[C@]12C`, the growth inhibition in assay [1] was 10.6% (inactive); in assay [2], -21.8% (inactive); in assay [3], 5.2% (inactive); in assay [4], -3.55% (inactive); in assay [5] it was -9.6% (inactive); in assay [6], 0.1% (inactive).
Turning to `[CH3][Sn]([CH3])([Cl])[S]CCN`, the growth inhibition was 29.6% (inactive) in assay [1]; 32.5% (inactive) in assay [2]; -5.55% (inactive) in assay [3]; 1.25% (inactive) in assay [4]; -15.4% (inactive) in assay [5]; 18.6% (inactive) in assay [6].
For `CN1CC(C(=O)NO)C=C2c3cccc4[nH]cc(c34)CC21` (centres undefined), the growth inhibition in assay [1] is 8.8% (inactive); in assay [2], 42.5% (inactive); in assay [3], 23.5% (inactive); in assay [4] it was -3.7% (inactive); in assay [5] it was 41.5% (inactive); in assay [6], 14.4% (inactive).
Consider `O=C(CCN1CC2CCC(CC2)C1)c1cccs1`, for which the growth inhibition in assay [1] is -15.8% (inactive); in assay [2] it was -21.9% (inactive); in assay [3], -16.4% (inactive); in assay [4] it was -13.9% (inactive); in assay [5], -45.8% (inactive); in assay [6], -28.8% (inactive).
With `CC(CC(C#N)(c1ccccc1)c1ccccc1)[N+]1(C)CCCCCCC1` (centres undefined), the growth inhibition in assay [1] is 11.9% (inactive); in assay [2], 1.2% (inactive); in assay [3] it was 2.85% (inactive); in assay [4] it was 1.65% (inactive); in assay [5] it was 1.35% (inactive); in assay [6] it was 19% (inactive).

For the origin of these results see PubChem BioAssay (NCI).
